The source of these data is PubChem BioAssay (NCI).

This is part of a sample that, as a whole, favours compounds with a hit. Of some 83,000 tested, about 20% had one in any assay.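 For each line, cells grew in 96-well plates with the test compound present at a single concentration for 48 hours.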 Unmarked numbers belong to inactive results. Activity calls are given as the source filed them. Rule for the calls: active = growth percent below 10; inactive = the rest.

What all share (assay): NCI-60 one-dose screen, 48 h (100 = growth as untreated, 0 = no growth, -100 = all killed)
What all share (details): 10 µM

Assay [1] deals with DU-145 prostate.
Assay [2] has as its system K-562 leukemia.
Assay [3] concerns MALME-3M melanoma.
Assay [4] deals with MDA-MB-231 breast.
Assay [5] concerns RXF 393 renal.
The test system of assay [6] is SF-268 CNS.
Assay [7] has as its system SF-295 CNS.
Assay [8] deals with SF-539 CNS.
For assay [9], the system named is M14 melanoma.
Assay [10] relates to HCT-15 colon.
The test system of assay [11] is HT29 colon.
Assay [12] relates to SNB-75 CNS.
For assay [13], the system named is SNB-19 CNS.
Assay [14] concerns U251 CNS.
For assay [15], the system named is SK-MEL-5 melanoma.
The test system of assay [16] is UACC-62 melanoma.
The test system of assay [17] is LOX IMVI melanoma.
Assay [18] concerns SK-MEL-28 melanoma.
The subject of assay [19] is PC-3 prostate.
The test system of assay [20] is UACC-257 melanoma.

Regarding `CCOC(=O)CSc1nc(-c2cc(OC)ccc2OC)cc(-c2ccc(OC)cc2)c1C#N`, the growth was 75.2% in [1]; 106% in assay [2]; 98.8% in assay [3]; 83.9% in [4]; 70.3% in [5]; 73.9% in [6]. The growth is 70.3% in assay [7]; 64.6% in assay [8]; 76.9% in [9]; 69.1% in assay [10]; 64.2% in assay [11]; 97.5% in assay [12]. The growth is 94.2% in assay [13]; 86.7% in assay [14]; 80% in assay [15]; 71% in assay [16]; 85.5% in assay [17]; 84.8% in assay [18].

Take `O=C1c2ccccc2-c2c1c1cccnc1c(=O)n2C[C@H](O)CO`: the growth in assay [1] was 80.9%; in [2], 76.6%; in assay [3], 66.8%; in [4], 75.7%; in assay [5], 91%; in assay [6], 75.3%. For the same molecule, the growth in assay [7] is 50.3%; in assay [8], 52%; in assay [9] it was 75.4%; in assay [10] it was 62.8%; in assay [11], 57.7%; in assay [12], 63.9%. Moreover, the growth in assay [13] is 59.2%; in assay [14], 46.8%; in [15] it was 50.9%; in assay [16] it was 51%; in assay [17], 36.3%; in assay [18], 87.9%.

`CCCCCCCCCCCCCCCCCC[n+]1ccc2c(C)c3c(c(C)c2c1)c1cc(O)ccc1n3CC`: the growth in assay [1] was 40.4%; in assay [2], 9.4% (active); in [3], -55.2% (active); in [4] it was 19%; in assay [5] it was -7.68% (active); in [6] it was 4.77% (active). Moreover, the growth was -1.22% (active) in assay [7]; -21.2% (active) in assay [8]; -2.39% (active) in [9]; 48.8% in assay [10]; 17.2% in [11]; 24.5% in [12]. In addition, the growth in assay [13] was 5.25% (active); in assay [14], -34.9% (active); in [15], -94.2% (active); in assay [16], -11.8% (active); in assay [17], 20.6%; in assay [18], 7.4% (active).

On to `COc1ccc(C(=O)CSc2nc(-c3cc(OC)ccc3OC)cc(-c3ccc(OC)cc3)c2C#N)cc1`, for which the growth is 108% in assay [1]; 102% in assay [2]; 110% in assay [3]; 102% in assay [4]; 107% in assay [5]; 90% in [6]. In addition, the growth was 100% in assay [7]; 86.5% in assay [8]; 93.9% in assay [9]; 92.1% in assay [10]; 92.2% in [11]; 90.1% in [12]. Besides, the growth in [13] is 99.9%; in assay [14] it was 104%; in [15], 99.1%; in [16] it was 93.7%; in assay [18] it was 101%.

Turning to `CCOC(=O)c1sc2ncnc(Nc3ccc4c(cnn4C(=O)Nc4ccccc4)c3)c2c1C`, the growth was 64.6% in assay [1]; 91.6% in assay [2]; 32.7% in assay [3]; 37.2% in assay [4]; 55.4% in assay [5]; 66.2% in assay [6]. Besides, the growth in assay [7] is 98.3%; in assay [8] it was 19.2%; in [9], 63.7%; in [10], 72.6%; in [11] it was 40.7%; in assay [12] it was 10.7%. The growth was 85.8% in [13]; 53% in assay [14]; 31.1% in assay [15]; 59.7% in assay [16]; 36.4% in assay [17]; 72.7% in assay [18].

As for `CCOC(=O)c1sc2ncnc(Nc3ccc4c(cnn4C(=O)Nc4ccc(C)c(Cl)c4)c3)c2c1C`, the growth was 102% in assay [1]; 102% in [2]; 91.1% in assay [3]; 96.5% in [4]; 99.3% in assay [5]; 103% in assay [6]. Further, the growth was 102% in assay [7]; 104% in assay [8]; 103% in assay [9]; 95.3% in [10]; 90% in [11]; 110% in assay [12]. In addition, the growth is 103% in [13]; 99.3% in assay [14]; 102% in assay [15]; 99.6% in assay [16]; 96% in assay [17]; 111% in [18].

`O=C(Nc1ccccc1)Nc1ncnc2c1ncn2-c1ccccc1`: the growth is 99.2% in assay [1]; 98.7% in assay [2]; 76.5% in assay [3]; 68.3% in [4]; 95.4% in [5]; 92.5% in assay [6]. The growth in [7] is 31%; in assay [8] it was 82.8%; in [9], 81.4%; in assay [10], 85%; in assay [11], 75.2%; in assay [12], 41.5%. The growth in assay [13] is 57.7%; in [14], 48.9%; in [15], 67.7%; in [16] it was 91.8%; in [17], 91%; in assay [18], 94%.

In the case of `CNC(=O)c1cc(Oc2ccc3c(c2)sc2nc(-c4ccc(N)cc4)cn23)ccn1`, the growth in assay [1] was 7.79% (active); in assay [2], 12%; in [3], 66.8%; in assay [4], 22.2%; in assay [5], 43.8%; in assay [6], 41.9%. For the same molecule, the growth was 18% in assay [7]; 6.43% (active) in assay [8]; 15.5% in assay [9]; 11% in assay [10]; 0.705% (active) in assay [11]; 38.4% in [12]. Besides, the growth was 32.1% in [13]; 29.2% in assay [19]; -0.651% (active) in assay [15]; 41.9% in assay [16]; 22.7% in [17]; 66.1% in [18].

As to `c1cncc(-c2csc(-c3c[nH]c4ccccc34)n2)c1`, the growth in assay [1] is 103%; in [2], 97.7%; in assay [3], 78.8%; in [4] it was 73.5%; in assay [5], 111%; in assay [6], 92.5%. Further, the growth is 92.6% in [7]; 84.9% in [8]; 85.8% in [9]; 85.4% in assay [10]; 92.4% in assay [11]; 63.7% in assay [12]. For the same molecule, the growth was 95.5% in [13]; 84.5% in assay [15]; 88.7% in assay [16]; 87% in [17]; 103% in [18].

Consider `Cc1c2c[n+](C(C)C)ccc2c(C)c2c1[nH]c1ccccc12`, for which the growth in assay [1] was 36.1%; in assay [2], 23.3%; in assay [3], -25.6% (active); in assay [4], 35.3%; in assay [5], 60.3%; in assay [6], 15.3%. The growth in assay [7] is 2.91% (active); in assay [8] it was 20.8%; in [9] it was 30%; in [10] it was 87.7%; in assay [11] it was 21.5%; in assay [12], 41%. Moreover, the growth in assay [13] is 4.83% (active); in assay [14] it was 13.6%; in assay [15], -63.4% (active); in assay [16] it was 10.5%; in assay [17], 40.7%; in assay [18], 15.7%.

For the molecule `Nc1ccc(-c2cccs2)cc1NC(=O)c1ccc(CCCC(=O)Nc2ccc(C3CC3N)cc2)cc1` (stereo unspecified), the growth in [1] is 84.6%; in assay [2], -30.7% (active); in assay [3], 75.1%; in assay [4], 47.1%; in assay [5], 77%; in assay [6] it was 104%. The growth is 84% in assay [7]; 77% in assay [8]; 70.8% in [9]; 87.2% in assay [10]; 64.8% in assay [11]; 111% in assay [12]. Besides, the growth was 90.8% in assay [13]; 7.02% (active) in assay [14]; 20% in [15]; 45.5% in [16]; 19% in [17]; 83.1% in [18].

For `N#Cc1c(-c2ccc(Cl)cc2)cc(-c2cc(O)ccc2O)nc1N`, the growth in assay [1] was 21.7%; in [2] it was 29.1%; in [3], 30.2%; in assay [4] it was -5.89% (active); in [5], 15.7%; in assay [6], 31.9%. Besides, the growth in assay [7] is 75.6%; in [8] it was -1.42% (active); in assay [9], 2.5% (active); in [10], 43.8%; in assay [11], 87.3%; in assay [12] it was 32.8%. In addition, the growth was 26.5% in assay [13]; -26.5% (active) in assay [14]; -79.9% (active) in assay [15]; -25.6% (active) in assay [16]; -56.2% (active) in assay [17]; 18.4% in [18].

As to `Clc1nc2ccccc2cc1Cn1nnc(Cc2ccccc2)n1`, the growth was 75.2% in [1]; 55.2% in assay [2]; 65.6% in assay [3]; 53.1% in assay [4]; 83.9% in [5]; 65.7% in assay [6]. Moreover, the growth in assay [7] was 47.6%; in assay [8], 81.2%; in [9], 73.6%; in assay [10], 65%; in assay [11], 71.5%; in assay [12] it was 55.4%. The growth is 89.9% in assay [13]; 76.3% in [14]; 0.724% (active) in assay [15]; 51.7% in [16]; 53.6% in [17]; 84.7% in assay [18].

As to `O=C1C=C(Nc2cccc(Br)c2)c2ccccc2C1=O`, the growth is 22.4% in assay [1]; 21.4% in [2]; 47.2% in assay [3]; 54.6% in [4]; 31.8% in assay [5]; 58% in assay [6]. Besides, the growth in assay [8] was 15%; in assay [20], 79.4%; in assay [9], 14.4%; in assay [10], 22.7%; in [11], 111%; in assay [12], 12%. Besides, the growth is 43.6% in [13]; 31.3% in assay [14]; 15.8% in assay [15]; 46.8% in assay [16]; 37.5% in assay [17]; 56.7% in [18].

For `c1cnc2[nH]cc(-c3nc(-c4ccsc4)cs3)c2c1`, the growth was 98.8% in assay [1]; 109% in [2]; 121% in assay [3]; 85.6% in assay [4]; 98.3% in assay [5]; 79.9% in assay [6]. The growth in assay [7] was 101%; in assay [8] it was 93.7%; in [9], 104%; in [10], 86.1%; in assay [11], 104%; in [12], 90.7%. Further, the growth in assay [13] is 102%; in [14] it was 90.4%; in assay [15], 81.6%; in assay [16], 96.2%; in assay [17], 96.2%; in assay [18], 122%.

For the molecule `Nc1ccccc1NC(=O)c1ccc(CCCC(=O)Nc2ccc(C3CC3N)cc2)cc1` (stereo unspecified), the growth was 38.7% in assay [1]; 25.4% in assay [2]; 21.7% in assay [3]; 47.5% in assay [4]; 20.8% in assay [5]; 32.6% in assay [6]. Moreover, the growth in [7] was 22.1%; in assay [8] it was 30.9%; in [9], 27%; in assay [10] it was 87.4%; in assay [11], 9.38% (active); in assay [12], 66.4%. The growth in assay [13] was 49.7%; in assay [14], 4.65% (active); in assay [15], -41.1% (active); in assay [16] it was -24.8% (active); in [17] it was 12.8%; in assay [18] it was 18%.
